High-throughput results (PubChem BioAssay)
Hits are enriched below; roughly 27% of the tested compounds scored in any of these assays.
CYP2C19 activ: activators of human cytochrome P450 2C19; 96,000 tested, under 10 active; recombinant CYP2C19, luciferin-H EGE luminescence; active compounds read high; 0 = fully inhibited enzyme, 1 = untreated enzyme; P33261; AID 1025; activation factor at 5 µM;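 active = activation factor of at least 2 at 5 µM in the primary screen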;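 also: 0 = wells with 2.5 mM tranylcypromine and 1 = vehicle-only wells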
CYP2C9 act: increases human cytochrome P450 2C9 activity. AID 1024. P11712. activation factor at 5 µM. recombinant CYP2C9, luciferin-H conversion, luminescence; active compounds read high; factor 1 = untreated enzyme, 0 = blocked. 96,000 compounds, 1.4% hits;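 active = activation factor of 2 or more for CYP2C9 at a 5 µM dose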;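 also: 0 = sulfaphenazole-blocked wells and 1 = vehicle-only wells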
Target sequence (P11712 whole entry, looked up): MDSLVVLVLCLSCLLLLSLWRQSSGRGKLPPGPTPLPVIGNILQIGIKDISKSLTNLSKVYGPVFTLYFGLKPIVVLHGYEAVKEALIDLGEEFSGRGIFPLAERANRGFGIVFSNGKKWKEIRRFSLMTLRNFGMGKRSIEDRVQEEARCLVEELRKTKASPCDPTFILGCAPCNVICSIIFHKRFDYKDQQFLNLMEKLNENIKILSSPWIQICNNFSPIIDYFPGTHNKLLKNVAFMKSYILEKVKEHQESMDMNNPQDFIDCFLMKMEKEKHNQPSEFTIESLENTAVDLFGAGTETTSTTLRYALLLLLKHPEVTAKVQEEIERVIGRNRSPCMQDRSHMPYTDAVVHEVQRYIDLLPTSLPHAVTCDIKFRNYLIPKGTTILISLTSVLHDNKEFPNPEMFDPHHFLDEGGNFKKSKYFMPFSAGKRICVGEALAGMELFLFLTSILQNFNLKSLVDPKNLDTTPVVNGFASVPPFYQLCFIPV
CYP2C9 inh: human CYP2C9 inhibition. P11712. inhibition, % at 5 µM. CYP2C9 Supersomes, luciferin-H conversion, luminescence. 96,000 compounds, 20% hits;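 active = blocking of liver enzyme CYP2C9 beyond about 50% at 5 µM, limit read from the data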
CYP2C19 inhib: blocks human cytochrome P450 2C19. P33261. AID 778. inhibition, % at 5 µM. CYP2C19 Supersomes, luciferin-H EGE luminescence, 30 min. 96,000 compounds, 21% hits;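 active = CYP2C19 inhibition above a set limit at 5 µM in the primary screen, cut at about 50% in these data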;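 also: plate controls were negative control wells for no effect and 2.5 mM tranylcypromine positive control for full effect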
Cav3 T inh: inhibitors of human Cav3.2 T-type calcium channel. O95180. Cav3.2-expressing cells, Fluo-4 calcium fluorescence FDSS; active compounds read low. B-score at 10 µM. 100,000 compounds, 4% hits. AID 449739;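 active = single-dose well whose peak fluorescence ratio is a statistical outlier from its plate by either plate-standardised score or position-corrected B-score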
Active calls of the source: *; / = no result shown.

SMILES | CYP2C19 activ | CYP2C9 act | CYP2C9 inh | CYP2C19 inhib | Cav3 T inh
COc1ccc(NC(=S)Nc2ccc(F)cc2)c(OC)c1 | / | / | / | / | 0.3
COc1cc(C(=O)OCC(=O)Nc2cc(C)on2)cc(OC)c1OC | 1 | 0.9 | 11 | -5 | 0.49
CCOc1ccccc1OCCCOc1ccc(C)cc1Cl | 0.9 | 1.2 | -19 | 8 | 0.028
COc1ccc(NC(=O)C(c2ccc(C)cc2)N(C)C(=O)c2cnccn2)cc1 (stereo unspecified) | 0.5 | 0.5 | 53* | 52* | -0.71
Cc1cc(C(=O)OCC(=O)c2ccc3c(c2)OCCO3)c(C)o1 | 0.1 | 0.6 | 40 | 86* | -0.63
CCN(CC)c1ccc(-c2nc3cnccn3c2NC2CCCC2)cc1 | 0.1 | 0 | 98* | 94* | -6.2*
Cc1csc(C(C#N)C(=O)c2ccc(S(=O)(=O)N3CCCC3)cc2)n1 (stereo unspecified) | 0.8 | 0.3 | 72* | 22 | -0.03
Cc1ccccc1NC(=O)CSC1=C(C#N)C(c2ccsc2)CC(=O)N1 (stereo unspecified) | 0.7 | 1.4 | -45 | 27 | -1.4
CC(C)C(=O)Nc1ccc(Cc2ccc(NC(=O)C(C)C)c(O)c2)cc1O | 0.4 | 0.1 | 93* | 64* | 0.12
Cc1cc(C(=O)CSc2nnc(-c3cccnc3)n2-c2ccccc2F)c(C)n1CC1CCCO1 (stereo unspecified) | 0.2 | 0.3 | 65* | 78* | -0.0076
N#Cc1c(N2C(=O)C3C4C=CC(C4)C3C2=O)sc2c1CCC2 (stereo unspecified) | 0.4 | 0.7 | 30 | 64* | 0.032
CCN1CCN(c2c(Cl)cccc2NC(=O)c2ccc3c(c2)OCCO3)CC1 | 0.9 | 0.7 | 29 | 12 | 0.97
CCN1C(=O)/C(=C\c2ccc3c(c2)OCO3)C(C(=O)OC)=C1C | 0.8 | 0.6 | 39 | 15 | 1.8
O=C(COc1ccc2ccccc2c1Br)N1CCOCC1 | / | / | / | / | 0.74
Cc1nnc(SCc2ccc(F)cc2)s1 | 0.8 | 1.2 | -23 | 23 | 0.64
CCCCN(CC)C(=O)CSc1cc(=O)n(C)c2ccccc12 | 0.4 | 1.3 | -30 | 64* | 0.0067
Oc1ccc(N2CCN(c3ncnc4sc5c(c34)CCC5)CC2)cc1 | 0.9 | 1 | -4 | 12 | -0.57
COC(=O)C1=C(C)Nc2nc(-c3ccccc3)nn2C1c1ccc(C)o1 (stereo unspecified) | 0.3 | 0.3 | 71* | 66* | -2
COc1cc(NC(=O)CN(c2ccc(C)cc2)S(=O)(=O)c2c(C)n[nH]c2C)cc(OC)c1 | 0.2 | 0.2 | 84* | 82* | -1
NCCCC[C@@H](C(=O)N1CCNCC1)n1cc(CCC(=O)O)nn1 | / | / | / | / | -2.5
CCC(C(=O)NCc1ccccc1OC)n1nc(C)n2c(cc3occc32)c1=O (stereo unspecified) | 0.4 | 0.4 | 63* | 56* | -0.75
COc1cccc(-c2nc(Cc3ccc(OC)c(OC)c3)no2)c1 | 0.4 | 0.8 | 17 | 58* | -1.2
CCN(CC)C(=O)CSc1nc(-c2cccs2)cc(-c2cccs2)c1C#N | / | / | / | / | -6*
O=C(c1ccc(Br)o1)N1CCN=C1SCc1cccc(F)c1 | 0.1 | 0.4 | 59* | 91* | -1.3
CN(C)CCCNS(=O)(=O)c1cc(Cl)ccc1Cl | 0.8 | 1.1 | -10 | 17 | 0.97
SMILES | CYP2C19 activ | CYP2C9 act | CYP2C9 inh | CYP2C19 inhib | Cav3 T inh
O=S(=O)(Cc1cc(Sc2ccc(Cl)cc2)nc(-c2ccccc2)n1)c1ccccc1 | 0.3 | 0.2 | 81* | 65* | -4*
CCC(Sc1nc2ccccc2s1)C(=O)Nc1cc(C)on1 (stereo unspecified) | / | / | / | / | -2.6
O=C(Oc1ccc(Cl)c2ccccc12)N1CCCCC1 | 0.9 | 0.6 | 42 | 15 | -0.9
CCn1c(SCC(=O)N(C(C)C)C(C)C)nnc1-c1cc2ccccc2cc1O | 0.4 | 0.4 | 57* | 65* | 0.44
N#CC(c1cccc(C(F)(F)F)c1)(c1ncc(C(F)(F)F)cc1Cl)N1CCOCC1 (stereo unspecified) | 0.5 | 0.6 | 42 | 52* | -4.3*
CC(=O)N(c1ccc2oc(=O)sc2c1)S(=O)(=O)c1ccccc1 | 0.4 | 0.9 | 14 | 65* | 0.94
CC(C)(C)NC(=O)CN(C(=O)CS(=O)CC(=O)Nc1ccc(F)cc1)c1ccc(Cl)cc1 (stereo unspecified) | 1 | 0.5 | 45 | 2 | -0.86
CCCn1c(SCc2cc(=O)oc3ccc4ccccc4c23)n[nH]c1=O | 0.2 | 0.2 | 84* | 78* | -3
O=C(c1ccco1)N1CCN(c2nc(C3CC3)nc3c2nnn3Cc2ccccc2Cl)CC1 | / | / | / | / | -1.9
CC(=O)c1c(COC(=O)c2cccnc2)nc2ccccc2[n+]1[O-] | 0.5 | 0.9 | 5 | 48 | 0.95
CCc1nc(SCC(=O)NCCc2ccccc2)c2oc3ccccc3c2n1 | 0.4 | 0.3 | 68* | 57* | -2
CCCc1cc(-c2[nH]ncc2-c2ccc3c(c2)OCCCO3)c(O)cc1O | 0 | 0 | 100* | 100* | -0.64
CCCn1nnc(NC(=O)c2cccc(Cl)c2)n1 | / | / | / | / | 0.71
CCN1CCN(c2nc(SC)nc3sc4c(c23)CC(C)(C)OC4)CC1 | 0.6 | 0.4 | 57* | 43 | -0.79
O=C(C1CCCN(Cc2ccccc2C(F)(F)F)C1)N1CCCCC1 (stereo unspecified) | 0.8 | 0.7 | 34 | 25 | 0.25
COc1cc(OC)cc(C(=O)NCCCN2CCOCC2)c1 | / | / | / | / | 0.37
COc1ccc(CN2CCN(S(=O)(=O)c3ccc(F)cc3)CC2)c(OC)c1OC | 0.1 | 0.6 | 40 | 87* | -0.03
CCn1c(SCc2nc3ccccc3[nH]2)nnc1-c1ccccc1OC | 0 | 0.3 | 70* | 100* | -0.014
Cc1cccc(N(CC(N)=O)C2SC(=O)N(c3ccccc3)C2=O)c1 (stereo unspecified) | 0.9 | 1.2 | -17 | 9 | 0.56
O=C1CC(c2cccc(Cl)c2)C(n2cncn2)C(=O)C1C1NCCc2ccccc21 (stereo unspecified) | 1 | 0.9 | 5 | -1 | 0.44
O=C(CSc1ncccn1)NCc1ccccc1Cl | 0.3 | 1.2 | -23 | 75* | 0.045
N#C/C(C(=O)N1CCOCC1)=C1/SC(Cc2ccccc2)C(=O)N1c1ccccc1 (stereo unspecified) | 0.9 | 0.9 | 12 | 10 | -0.45
Cc1nn(-c2ccccc2)c(C)c1/C=N\NS(=O)(=O)c1ccc(Cl)cc1 | 0 | 0 | 99* | 98* | -3.5
COC(=O)c1ccnc(/C=N/O)c1 | / | / | / | / | -3.4
O=C1CC(Cc2ccccc2)C(=O)N1CCCn1ccnc1 (stereo unspecified) | 0 | 0.3 | 69* | 100* | /
FC(F)(F)c1nc(-c2ccncc2)ncc1-c1nnnn1-c1ccccc1 | 0 | 0.3 | 74* | 101* | 0.45
